# In paper PMC5540273 (PLoS ONE, 2017):
# Tested on: MRCKA
# Settings: concentration: 1 μM,replicates: in singlicate; n = 1
# 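Note: KINOMEscan kinase panel screen.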
row,SMILES,%Inh [%]
1,Cl.Oc1cc(-c2nc(-c3ccccc3)[nH]c2-c2ccncc2)ccc1Cl [SB-386023],0
2,Cc1cc(C(=O)Nc2ccc(Oc3ccc4nc(NC(=O)C5CC5)cn4n3)cc2)nn1-c1ccccc1,28
3,O=C(NCCNc1ccnc(NCc2ccc(F)cc2)n1)c1cc2ccccc2s1 [GSK1379944],10
4,C[C@@H](Oc1cc(-c2cnn(C3CCNCC3)c2)cnc1N)c1c(Cl)ccc(F)c1Cl,0
5,CNC(=O)c1ccccc1Sc1ccc2c(/C=C/c3ccccn3)n[nH]c2c1,0
6,C=CC(=O)Nc1cc2c(Nc3ccc(F)c(Cl)c3)ncnc2cc1OCCCN1CCOCC1 [GW781483],0
7,CC(C)Nc1cc(-c2ccc3c(N)n[nH]c3c2)nc(N)n1 [GSK2221681],0
8,Nc1nc(Nc2ccccc2)cc(-c2ccc3c(N)n[nH]c3c2)n1 [GSK2225749],0
9,CN(C)CC(O)COc1ccc(Nc2nccc(-c3cnn4nc(N5CCOCC5)ccc34)n2)cc1 (stereo not drawn) [GW767488],0
10,Cc1cc2cn[nH]c2cc1-c1cccc2c(N)c(C(N)=O)nnc12,24
11,O=C(NCCCN1CCOC1=O)c1cnc(NCc2cc(Cl)ccc2Cl)nc1NC1CCCC1,4
12,CCn1c(-c2nonc2N)nc2c(C#CC(C)(C)O)nc(OCCN)cc21.Cl.Cl [GSK902056],3
13,Cc1n[nH]c2ccc(-c3cc(OC[C@@H](N)Cc4ccccc4)cnc3-c3ccoc3)cc12.O=C(O)C(F)(F)F.O=C(O)C(F)(F)F [GSK507358],28
14,CN(C)CCOc1ccc(-c2cc(-c3c[nH]nc3-c3ccccn3)ccn2)cc1 [GW835314],0
15,Cl.Cl.NC[C@H](CC1CCCCC1)NC(=O)c1cc(Br)c(-c2ccnc3[nH]ccc23)s1 [GSK1581427],86
16,CC(C)N1C(=O)Cc2cc(Nc3ncc(C(F)(F)F)c(NCc4cccc(S(C)(=O)=O)c4)n3)ccc21,0
17,NC(=O)c1cc(-c2ccccc2)cc2c(C3CCNCC3)c[nH]c12 [GSK301362],18
18,Cc1ccc2c(-c3ccncc3)c(-c3ccc(F)cc3)nn2c1.Cl [GW461484],5
19,COc1ccc(C[C@@H](CN)NC(=O)c2cc(Br)c(-c3ccnc4[nH]ccc34)s2)cc1.Cl.Cl [GSK1389063],89
20,Cl.Cl.Nc1nc(-c2ccc3c(N)n[nH]c3c2)cc(N2CCCC(NC(=O)c3ccccc3)C2)n1 (stereo not drawn) [GSK2286775],2
21,CCN(CC)CCOc1ccc(Nc2ncc3cc(-c4c(Cl)cccc4Cl)c(=O)n(C)c3n2)cc1 [SB-601273],83
22,CCN(CC)CCCCNc1ncc2cc(-c3c(Cl)cccc3Cl)c(NC(=O)NC(C)(C)C)nc2n1,0
23,Cc1ccc(-n2nc(C(C)(C)C)cc2NC(=O)Nc2ccc(OCCN3CCOCC3)c3ccccc23)cc1 [GW839464],8
24,C[C@@H]1CCN(C(=O)CC#N)C[C@@H]1N(C)c1ncnc2[nH]ccc12,0
25,C[C@H]1Oc2cc(cnc2N)-c2c(nn(C)c2C#N)CN(C)C(=O)c2ccc(F)cc21,0
26,Cc1occc1-c1nc(N)c(OC[C@@H](N)Cc2c[nH]c3ccccc23)cc1-c1cc2c(C)n[nH]c2cn1 [GSK1660450],78
27,Cl.Cl.NC[C@H](Cc1ccc(C(F)(F)F)cc1)NC(=O)c1cc(Br)c(-c2ccnc3[nH]ccc23)s1 [GSK1487252],43
